Test results reported in publication PMC7862700, “An all-to-all approach to the identification of sequence-specific readers for epigenetic DNA modifications on cytosine”.

What was measured:
Test in all cases: DAPPL (digital affinity profiling via proximity ligation, sequencing); 10 mM Tris-HCl pH 7.5, 50 mM NaCl, 1 mM DTT, 4% glycerol, room temperature, 30 min; GST-TFs on glutathione beads, 16-mer random dsDNA library, 0.1% formaldehyde crosslink after washing; high values mean tight binding
FLI1 = target: T1, FLI1 (Homo sapiens, UniProt Q01543 1-452); conditions: protein: recombinant; tags: N-terminal GST; dsDNA, one strand shown
T1 sequence: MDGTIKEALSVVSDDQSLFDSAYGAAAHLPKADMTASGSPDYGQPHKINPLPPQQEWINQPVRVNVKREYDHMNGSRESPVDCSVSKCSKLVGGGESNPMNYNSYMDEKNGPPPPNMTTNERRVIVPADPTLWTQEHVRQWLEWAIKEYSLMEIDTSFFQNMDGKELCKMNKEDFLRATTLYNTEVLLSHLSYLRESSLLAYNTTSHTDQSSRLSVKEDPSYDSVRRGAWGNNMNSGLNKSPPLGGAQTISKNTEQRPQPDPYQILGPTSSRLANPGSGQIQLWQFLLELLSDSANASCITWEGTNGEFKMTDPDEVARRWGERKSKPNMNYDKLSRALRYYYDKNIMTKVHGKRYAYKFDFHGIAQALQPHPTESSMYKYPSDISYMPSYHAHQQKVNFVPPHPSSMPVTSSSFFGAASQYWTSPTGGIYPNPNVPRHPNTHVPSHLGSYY
How it was run: (§1)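 A tag-only sample was pooled with DNA-barcoded human transcription factors that had been expressed in yeast as GST fusions and captured on glutathione beads. The pools were incubated for 30 min at room temperature with 200 nmole of a random double-stranded 16-mer DNA library in Tris/NaCl/DTT/glycerol buffer, then washed, crosslinked with 0.1% formaldehyde, proximity-ligated (BsaI/T4 ligase, 1 h, 37 °C), PCR-amplified and sequenced on an Illumina NextSeq500. Binding signal is each hexamer's read frequency for a factor divided by its frequency for the tag-only sample.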

ELK1 = target: T2, ELK1 (Homo sapiens, UniProt P19419 1-428); conditions: protein: recombinant; tags: N-terminal GST; dsDNA, one strand shown
T2 sequence: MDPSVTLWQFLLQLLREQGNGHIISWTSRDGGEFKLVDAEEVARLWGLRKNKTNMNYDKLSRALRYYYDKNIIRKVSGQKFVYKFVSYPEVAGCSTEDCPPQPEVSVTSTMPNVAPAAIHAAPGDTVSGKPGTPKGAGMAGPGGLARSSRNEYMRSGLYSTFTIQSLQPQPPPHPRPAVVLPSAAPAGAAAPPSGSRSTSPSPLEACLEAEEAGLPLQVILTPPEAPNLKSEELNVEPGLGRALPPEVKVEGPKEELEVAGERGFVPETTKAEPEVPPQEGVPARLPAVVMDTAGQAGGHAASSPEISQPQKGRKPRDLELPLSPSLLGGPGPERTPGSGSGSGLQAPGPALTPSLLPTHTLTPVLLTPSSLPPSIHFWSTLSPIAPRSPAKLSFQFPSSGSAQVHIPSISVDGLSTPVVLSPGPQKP
How it was run: as §1

GABPA = target: T3, GABPA (Homo sapiens, UniProt Q06546 1-454); conditions: protein: recombinant; tags: N-terminal GST; dsDNA, one strand shown
T3 sequence: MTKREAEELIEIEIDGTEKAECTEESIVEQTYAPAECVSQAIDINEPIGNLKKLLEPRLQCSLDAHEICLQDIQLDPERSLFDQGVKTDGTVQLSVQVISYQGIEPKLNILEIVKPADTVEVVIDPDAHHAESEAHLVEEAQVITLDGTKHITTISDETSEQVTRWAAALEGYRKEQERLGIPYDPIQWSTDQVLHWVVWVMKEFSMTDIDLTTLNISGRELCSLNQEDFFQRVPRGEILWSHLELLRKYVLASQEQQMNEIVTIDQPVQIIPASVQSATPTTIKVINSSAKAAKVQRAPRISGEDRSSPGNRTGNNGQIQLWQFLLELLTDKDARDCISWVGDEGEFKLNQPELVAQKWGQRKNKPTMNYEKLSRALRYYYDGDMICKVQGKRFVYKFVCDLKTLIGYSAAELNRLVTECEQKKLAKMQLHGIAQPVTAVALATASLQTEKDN
How it was run: as §1

ERG = target: T4, ERG (Homo sapiens, UniProt P11308 1-479); conditions: protein: recombinant; tags: N-terminal GST; dsDNA, one strand shown
T4 sequence: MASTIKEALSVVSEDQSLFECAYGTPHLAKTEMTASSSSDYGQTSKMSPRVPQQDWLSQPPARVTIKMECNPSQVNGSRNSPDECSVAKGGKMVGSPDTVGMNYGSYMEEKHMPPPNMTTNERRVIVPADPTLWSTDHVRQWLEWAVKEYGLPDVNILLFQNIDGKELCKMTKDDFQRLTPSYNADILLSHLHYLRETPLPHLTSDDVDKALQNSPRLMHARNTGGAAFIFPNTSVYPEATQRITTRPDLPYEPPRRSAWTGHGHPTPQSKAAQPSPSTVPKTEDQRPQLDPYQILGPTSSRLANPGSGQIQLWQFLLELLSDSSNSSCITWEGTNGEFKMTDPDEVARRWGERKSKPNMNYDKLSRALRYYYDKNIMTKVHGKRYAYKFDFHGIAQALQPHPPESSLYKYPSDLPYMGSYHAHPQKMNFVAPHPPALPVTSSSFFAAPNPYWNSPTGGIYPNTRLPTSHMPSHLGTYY
How it was run: as §1

ELF1 = ELF1 (Homo sapiens, UniProt P32519 1-619); conditions: protein: recombinant; tags: N-terminal GST; dsDNA, one strand shown
How it was run: as §1

EHF = target: T5, EHF (Homo sapiens, UniProt Q9NZC4 1-300); conditions: protein: recombinant; tags: N-terminal GST; dsDNA, one strand shown
T5 sequence: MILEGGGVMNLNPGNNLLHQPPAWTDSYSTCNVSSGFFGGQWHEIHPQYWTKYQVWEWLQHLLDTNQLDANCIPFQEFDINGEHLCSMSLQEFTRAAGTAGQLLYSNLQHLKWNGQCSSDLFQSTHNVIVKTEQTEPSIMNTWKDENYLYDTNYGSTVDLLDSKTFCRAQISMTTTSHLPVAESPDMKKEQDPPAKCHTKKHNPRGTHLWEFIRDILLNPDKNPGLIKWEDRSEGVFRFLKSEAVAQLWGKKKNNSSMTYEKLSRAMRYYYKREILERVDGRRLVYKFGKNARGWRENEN
How it was run: as §1

SPI1 = SPI1 (Homo sapiens, UniProt P17947 1-270); conditions: protein: recombinant; tags: N-terminal GST; dsDNA, one strand shown
How it was run: as §1

ELK3 = target: T6, ELK3 (Homo sapiens, UniProt P41970 1-407); conditions: protein: recombinant; tags: N-terminal GST; dsDNA, one strand shown
T6 sequence: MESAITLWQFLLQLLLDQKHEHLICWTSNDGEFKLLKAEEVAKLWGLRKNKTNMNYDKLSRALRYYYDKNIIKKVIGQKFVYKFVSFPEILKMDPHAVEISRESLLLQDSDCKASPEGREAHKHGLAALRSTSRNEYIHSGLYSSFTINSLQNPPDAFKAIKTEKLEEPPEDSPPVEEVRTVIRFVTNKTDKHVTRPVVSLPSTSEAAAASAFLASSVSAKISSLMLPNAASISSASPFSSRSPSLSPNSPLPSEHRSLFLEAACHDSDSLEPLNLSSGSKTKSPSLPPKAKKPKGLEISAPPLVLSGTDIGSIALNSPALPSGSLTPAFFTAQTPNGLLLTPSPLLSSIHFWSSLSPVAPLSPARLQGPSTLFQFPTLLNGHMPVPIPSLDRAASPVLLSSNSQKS
How it was run: as §1

FEV = target: T7, FEV (Homo sapiens, UniProt Q99581 1-238); conditions: protein: recombinant; tags: N-terminal GST; dsDNA, one strand shown
T7 sequence: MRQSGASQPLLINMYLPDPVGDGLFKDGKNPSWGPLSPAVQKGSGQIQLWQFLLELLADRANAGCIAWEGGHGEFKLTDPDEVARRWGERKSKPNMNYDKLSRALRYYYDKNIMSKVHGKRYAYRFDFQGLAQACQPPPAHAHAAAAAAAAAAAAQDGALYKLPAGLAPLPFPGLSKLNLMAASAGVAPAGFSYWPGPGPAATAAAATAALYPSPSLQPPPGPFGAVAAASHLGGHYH
How it was run: as §1

ETV5 = ETV5 (Homo sapiens, UniProt P41161 1-510); conditions: protein: recombinant; tags: N-terminal GST; dsDNA, one strand shown
How it was run: as §1

HSF1 = HSF1 (Homo sapiens, UniProt Q00613 1-529); conditions: protein: recombinant; tags: N-terminal GST; chain copies: 3; dsDNA, one strand shown
How it was run: as §1

SPIC = target: T8, SPIC (Homo sapiens, UniProt Q8N5J4 1-248); conditions: protein: recombinant; tags: N-terminal GST; dsDNA, one strand shown
T8 sequence: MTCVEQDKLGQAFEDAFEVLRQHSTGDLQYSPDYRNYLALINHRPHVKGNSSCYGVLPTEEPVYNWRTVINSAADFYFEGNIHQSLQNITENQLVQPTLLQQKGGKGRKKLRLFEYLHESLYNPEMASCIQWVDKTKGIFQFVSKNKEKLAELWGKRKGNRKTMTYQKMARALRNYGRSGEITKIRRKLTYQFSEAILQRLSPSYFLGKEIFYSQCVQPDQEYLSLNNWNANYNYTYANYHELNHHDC
How it was run: as §1

ELF4 = ELF4 (Homo sapiens, UniProt Q99607 1-663); conditions: protein: recombinant; tags: N-terminal GST; dsDNA, one strand shown
How it was run: as §1

ELK4 = target: T9, ELK4 (Homo sapiens, UniProt P28324-2 1-405); conditions: protein: recombinant; tags: N-terminal GST; dsDNA, one strand shown
T9 sequence: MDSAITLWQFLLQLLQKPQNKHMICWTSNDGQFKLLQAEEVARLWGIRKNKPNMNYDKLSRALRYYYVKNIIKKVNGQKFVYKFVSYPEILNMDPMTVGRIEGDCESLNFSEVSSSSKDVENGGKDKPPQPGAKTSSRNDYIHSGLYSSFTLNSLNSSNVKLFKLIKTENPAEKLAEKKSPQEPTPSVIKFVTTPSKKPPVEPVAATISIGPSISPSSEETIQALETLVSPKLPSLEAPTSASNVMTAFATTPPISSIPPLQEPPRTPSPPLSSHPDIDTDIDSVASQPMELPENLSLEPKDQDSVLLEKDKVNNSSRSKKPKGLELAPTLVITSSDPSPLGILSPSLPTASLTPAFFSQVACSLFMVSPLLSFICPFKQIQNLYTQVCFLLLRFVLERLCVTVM
How it was run: as §1

ETV2 = target: T10, ETV2 (Homo sapiens, UniProt O00321 1-342); conditions: protein: recombinant; tags: N-terminal GST; dsDNA, one strand shown
T10 sequence: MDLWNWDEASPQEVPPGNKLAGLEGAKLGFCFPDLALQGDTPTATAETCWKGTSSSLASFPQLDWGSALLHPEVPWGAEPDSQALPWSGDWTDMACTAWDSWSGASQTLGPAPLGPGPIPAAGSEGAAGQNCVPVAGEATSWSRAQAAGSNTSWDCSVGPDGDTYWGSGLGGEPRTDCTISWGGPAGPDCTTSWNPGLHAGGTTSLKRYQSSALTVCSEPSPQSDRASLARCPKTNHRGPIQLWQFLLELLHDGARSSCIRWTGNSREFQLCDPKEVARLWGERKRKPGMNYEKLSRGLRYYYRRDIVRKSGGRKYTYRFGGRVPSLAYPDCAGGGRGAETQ
How it was run: as §1

ELF3 = target: T11, ELF3 (Homo sapiens, UniProt P78545 1-371); conditions: protein: recombinant; tags: N-terminal GST; dsDNA, one strand shown
T11 sequence: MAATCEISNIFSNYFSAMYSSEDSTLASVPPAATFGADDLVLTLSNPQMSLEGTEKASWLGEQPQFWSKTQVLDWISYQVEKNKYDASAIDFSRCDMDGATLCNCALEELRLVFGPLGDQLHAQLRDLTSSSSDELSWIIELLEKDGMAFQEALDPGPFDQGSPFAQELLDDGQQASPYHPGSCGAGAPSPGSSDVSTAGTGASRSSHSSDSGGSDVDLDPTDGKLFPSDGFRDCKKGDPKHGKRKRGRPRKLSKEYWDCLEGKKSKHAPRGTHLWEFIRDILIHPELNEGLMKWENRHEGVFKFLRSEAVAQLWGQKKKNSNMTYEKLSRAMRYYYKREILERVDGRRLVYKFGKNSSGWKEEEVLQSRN
How it was run: as §1

CRX = CRX (Homo sapiens, UniProt O43186 1-299); conditions: protein: recombinant; tags: N-terminal GST; dsDNA, one strand shown
How it was run: as §1

ETV1 = ETV1 (Homo sapiens, UniProt P50549 1-477); conditions: protein: recombinant; tags: N-terminal GST; dsDNA, one strand shown
How it was run: as §1

Sequence of ELF1 (P32519 whole entry): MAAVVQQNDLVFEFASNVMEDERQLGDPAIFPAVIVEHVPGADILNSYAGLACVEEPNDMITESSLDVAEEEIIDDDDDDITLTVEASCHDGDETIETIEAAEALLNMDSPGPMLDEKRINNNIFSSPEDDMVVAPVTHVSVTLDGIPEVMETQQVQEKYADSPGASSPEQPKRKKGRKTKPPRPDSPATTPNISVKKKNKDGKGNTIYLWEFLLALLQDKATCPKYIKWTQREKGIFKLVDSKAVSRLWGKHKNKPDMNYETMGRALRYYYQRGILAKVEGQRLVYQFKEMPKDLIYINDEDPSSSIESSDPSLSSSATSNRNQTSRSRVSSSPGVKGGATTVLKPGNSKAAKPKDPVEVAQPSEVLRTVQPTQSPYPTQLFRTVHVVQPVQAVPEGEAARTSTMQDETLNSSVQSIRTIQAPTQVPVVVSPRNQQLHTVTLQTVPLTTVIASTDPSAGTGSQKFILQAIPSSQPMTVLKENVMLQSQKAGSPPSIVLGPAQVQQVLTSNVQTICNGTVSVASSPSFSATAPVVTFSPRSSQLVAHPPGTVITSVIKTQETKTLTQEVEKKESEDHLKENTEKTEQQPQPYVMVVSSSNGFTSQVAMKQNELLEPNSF
Sequence of ETV5 (P41161 whole entry): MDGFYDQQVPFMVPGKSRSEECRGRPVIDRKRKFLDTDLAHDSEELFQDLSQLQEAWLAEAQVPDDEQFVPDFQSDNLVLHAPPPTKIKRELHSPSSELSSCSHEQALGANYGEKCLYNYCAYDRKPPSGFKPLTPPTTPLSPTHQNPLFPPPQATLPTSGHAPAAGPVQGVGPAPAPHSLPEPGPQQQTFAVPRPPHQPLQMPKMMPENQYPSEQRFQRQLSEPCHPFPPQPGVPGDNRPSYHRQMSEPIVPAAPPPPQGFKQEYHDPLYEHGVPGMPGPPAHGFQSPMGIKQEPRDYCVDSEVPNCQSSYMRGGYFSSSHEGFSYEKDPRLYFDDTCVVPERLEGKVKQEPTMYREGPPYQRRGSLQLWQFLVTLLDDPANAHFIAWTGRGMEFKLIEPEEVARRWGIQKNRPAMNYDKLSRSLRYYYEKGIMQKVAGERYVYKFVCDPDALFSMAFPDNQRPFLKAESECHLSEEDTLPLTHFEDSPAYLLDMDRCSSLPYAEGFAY
Sequence of ELF4 (Q99607 whole entry): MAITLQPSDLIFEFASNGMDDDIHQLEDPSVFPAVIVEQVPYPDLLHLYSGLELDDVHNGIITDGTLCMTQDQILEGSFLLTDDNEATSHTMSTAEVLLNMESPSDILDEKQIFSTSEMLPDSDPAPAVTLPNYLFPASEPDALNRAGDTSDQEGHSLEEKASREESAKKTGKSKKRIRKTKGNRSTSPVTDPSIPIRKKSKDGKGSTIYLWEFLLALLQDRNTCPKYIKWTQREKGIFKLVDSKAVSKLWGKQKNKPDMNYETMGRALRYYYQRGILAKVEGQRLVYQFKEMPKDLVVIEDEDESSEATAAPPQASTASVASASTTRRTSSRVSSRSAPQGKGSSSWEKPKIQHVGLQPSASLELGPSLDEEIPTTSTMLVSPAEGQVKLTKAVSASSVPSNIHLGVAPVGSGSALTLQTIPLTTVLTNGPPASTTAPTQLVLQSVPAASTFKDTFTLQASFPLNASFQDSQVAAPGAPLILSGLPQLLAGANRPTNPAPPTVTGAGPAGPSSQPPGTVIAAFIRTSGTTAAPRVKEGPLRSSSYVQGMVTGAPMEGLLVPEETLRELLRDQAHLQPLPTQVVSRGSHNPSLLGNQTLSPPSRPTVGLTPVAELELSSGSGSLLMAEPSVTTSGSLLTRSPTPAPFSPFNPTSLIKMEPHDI
Sequence of HSF1 (Q00613 whole entry): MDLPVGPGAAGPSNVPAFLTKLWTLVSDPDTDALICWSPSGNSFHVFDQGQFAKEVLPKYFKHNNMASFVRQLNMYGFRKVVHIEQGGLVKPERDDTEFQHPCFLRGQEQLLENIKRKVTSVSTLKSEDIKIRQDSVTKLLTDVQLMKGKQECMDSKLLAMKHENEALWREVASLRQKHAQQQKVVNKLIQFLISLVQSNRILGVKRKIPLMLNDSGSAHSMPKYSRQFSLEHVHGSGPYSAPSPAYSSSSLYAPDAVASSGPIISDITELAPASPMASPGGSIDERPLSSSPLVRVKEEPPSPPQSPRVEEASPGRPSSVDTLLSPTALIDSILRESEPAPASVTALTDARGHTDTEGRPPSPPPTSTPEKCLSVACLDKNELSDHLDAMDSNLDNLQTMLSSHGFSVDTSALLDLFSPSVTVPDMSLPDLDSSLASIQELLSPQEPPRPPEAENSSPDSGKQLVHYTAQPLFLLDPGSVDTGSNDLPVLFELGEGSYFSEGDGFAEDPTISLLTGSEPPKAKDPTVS
Sequence of CRX (O43186 whole entry): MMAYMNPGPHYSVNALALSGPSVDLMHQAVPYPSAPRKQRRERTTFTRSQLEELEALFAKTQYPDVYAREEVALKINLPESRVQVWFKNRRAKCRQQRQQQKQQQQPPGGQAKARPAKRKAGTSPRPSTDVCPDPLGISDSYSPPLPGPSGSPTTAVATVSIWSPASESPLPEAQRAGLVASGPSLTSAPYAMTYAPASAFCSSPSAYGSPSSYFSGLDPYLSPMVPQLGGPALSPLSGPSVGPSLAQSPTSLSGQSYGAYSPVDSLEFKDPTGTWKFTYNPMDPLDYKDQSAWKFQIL
Sequence of ETV1 (P50549 whole entry): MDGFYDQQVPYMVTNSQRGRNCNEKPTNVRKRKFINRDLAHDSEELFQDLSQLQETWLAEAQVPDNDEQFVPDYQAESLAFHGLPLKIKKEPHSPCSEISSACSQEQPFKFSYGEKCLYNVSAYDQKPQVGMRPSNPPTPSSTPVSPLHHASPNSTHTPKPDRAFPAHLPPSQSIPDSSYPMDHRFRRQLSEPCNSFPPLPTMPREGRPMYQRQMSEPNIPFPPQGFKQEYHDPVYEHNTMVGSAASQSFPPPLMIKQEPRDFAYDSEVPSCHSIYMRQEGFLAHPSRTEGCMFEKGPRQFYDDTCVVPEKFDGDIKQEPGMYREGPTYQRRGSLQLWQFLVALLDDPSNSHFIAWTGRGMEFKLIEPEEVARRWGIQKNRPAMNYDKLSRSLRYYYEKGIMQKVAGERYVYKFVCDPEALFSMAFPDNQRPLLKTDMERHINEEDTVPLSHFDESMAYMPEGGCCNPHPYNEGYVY

ATCATT
binding signal (FLI1): 1.07 fold enrichment (6-mer frequency, TF over GST control)
binding signal (ELK1): 1.05 fold enrichment (6-mer frequency, TF over GST control)
binding signal (GABPA): 1.06 fold enrichment (6-mer frequency, TF over GST control)
binding signal (ERG): 1.02 fold enrichment (6-mer frequency, TF over GST control)
binding signal (ELF1): 1.05 fold enrichment (6-mer frequency, TF over GST control)
binding signal (EHF): 1.01 fold enrichment (6-mer frequency, TF over GST control)
binding signal (SPI1): 1.05 fold enrichment (6-mer frequency, TF over GST control)
binding signal (ELK3): 1.01 fold enrichment (6-mer frequency, TF over GST control)
binding signal (FEV): 1.08 fold enrichment (6-mer frequency, TF over GST control)
binding signal (ETV5): 1.07 fold enrichment (6-mer frequency, TF over GST control)
binding signal (HSF1): 1.18 fold enrichment (6-mer frequency, TF over GST control)
binding signal (SPIC): 1.01 fold enrichment (6-mer frequency, TF over GST control)
binding signal (ELF4): 1.05 fold enrichment (6-mer frequency, TF over GST control)
binding signal (ELK4): 1.06 fold enrichment (6-mer frequency, TF over GST control)
binding signal (ETV2): 1.15 fold enrichment (6-mer frequency, TF over GST control)
binding signal (ELF3): 1.05 fold enrichment (6-mer frequency, TF over GST control)
binding signal (CRX): 1.28 fold enrichment (6-mer frequency, TF over GST control)
binding signal (ETV1): 1.06 fold enrichment (6-mer frequency, TF over GST control)
